ChEMBL document CHEMBL2218924, “A broad activity screen in support of a chemogenomic map for kinase signalling research and drug discovery” (Biochem J, 2013)

How the values were obtained:
[1] = target: T1, Testis-specific serine/threonine-protein kinase 1 (Homo sapiens) (UniProt Q9BXA7); details: at 1 µM
T1 sequence (whole entry): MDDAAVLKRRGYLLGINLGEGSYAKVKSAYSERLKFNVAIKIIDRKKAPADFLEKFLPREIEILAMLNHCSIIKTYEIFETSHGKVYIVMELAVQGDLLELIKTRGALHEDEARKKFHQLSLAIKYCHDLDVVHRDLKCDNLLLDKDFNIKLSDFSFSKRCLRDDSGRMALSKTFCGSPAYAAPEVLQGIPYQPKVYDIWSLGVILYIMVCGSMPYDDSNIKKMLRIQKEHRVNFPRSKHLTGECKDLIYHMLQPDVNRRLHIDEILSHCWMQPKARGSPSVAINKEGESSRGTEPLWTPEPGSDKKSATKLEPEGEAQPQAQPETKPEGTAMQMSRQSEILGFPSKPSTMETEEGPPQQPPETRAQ

[2] = target: T1, Testis-specific serine/threonine-protein kinase 1 (Homo sapiens); details: at 10 µM
[3] = target: T2, Testis-specific serine/threonine-protein kinase 2 (Homo sapiens) (UniProt Q96PF2); details: at 10 µM
T2 sequence (whole entry): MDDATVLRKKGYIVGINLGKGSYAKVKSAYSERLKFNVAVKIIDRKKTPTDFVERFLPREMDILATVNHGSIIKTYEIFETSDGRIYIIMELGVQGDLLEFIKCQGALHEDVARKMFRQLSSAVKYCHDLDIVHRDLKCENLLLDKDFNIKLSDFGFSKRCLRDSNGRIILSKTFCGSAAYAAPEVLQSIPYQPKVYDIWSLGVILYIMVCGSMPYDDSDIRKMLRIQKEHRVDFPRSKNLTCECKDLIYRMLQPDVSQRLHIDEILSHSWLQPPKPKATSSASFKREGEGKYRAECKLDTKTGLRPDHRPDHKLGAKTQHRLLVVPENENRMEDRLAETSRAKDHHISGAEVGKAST

[4] = target: T3, Tyrosine-protein kinase Tec (Homo sapiens) (UniProt P42680); details: at 1 µM
T3 sequence (whole entry): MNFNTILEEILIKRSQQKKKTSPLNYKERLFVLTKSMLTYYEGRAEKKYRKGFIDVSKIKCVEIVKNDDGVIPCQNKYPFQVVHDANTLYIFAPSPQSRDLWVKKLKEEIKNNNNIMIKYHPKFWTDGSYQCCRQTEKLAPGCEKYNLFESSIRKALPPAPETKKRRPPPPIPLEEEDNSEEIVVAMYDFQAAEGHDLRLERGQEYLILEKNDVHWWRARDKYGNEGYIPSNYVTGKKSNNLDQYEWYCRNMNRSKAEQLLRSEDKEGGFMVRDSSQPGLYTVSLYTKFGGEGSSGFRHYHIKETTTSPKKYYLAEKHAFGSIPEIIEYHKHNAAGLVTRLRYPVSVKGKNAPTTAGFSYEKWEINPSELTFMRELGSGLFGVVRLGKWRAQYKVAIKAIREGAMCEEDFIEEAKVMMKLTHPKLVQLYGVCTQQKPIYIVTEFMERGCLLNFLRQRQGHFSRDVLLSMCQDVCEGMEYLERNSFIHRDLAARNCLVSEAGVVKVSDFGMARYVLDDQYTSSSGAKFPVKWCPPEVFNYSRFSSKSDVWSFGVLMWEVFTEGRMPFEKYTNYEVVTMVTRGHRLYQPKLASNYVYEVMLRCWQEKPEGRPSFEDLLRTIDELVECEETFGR

[5] = target: T3, Tyrosine-protein kinase Tec (Homo sapiens); details: at 10 µM
[6] = target: Angiopoietin-1 receptor (Homo sapiens) (UniProt Q02763); details: at 1 µM
[7] = target: Angiopoietin-1 receptor (Homo sapiens) (UniProt Q02763); details: at 10 µM
[8] = target: High affinity nerve growth factor receptor (Homo sapiens) (UniProt P04629); details: at 1 µM
[9] = target: High affinity nerve growth factor receptor (Homo sapiens) (UniProt P04629); details: at 10 µM
[10] = target: BDNF/NT-3 growth factors receptor (Homo sapiens) (UniProt Q16620); details: at 1 µM
[11] = target: BDNF/NT-3 growth factors receptor (Homo sapiens) (UniProt Q16620); details: at 10 µM
[12] = target: T4, Tyrosine-protein kinase TXK (Homo sapiens) (UniProt P42681); details: at 1 µM
T4 sequence (whole entry): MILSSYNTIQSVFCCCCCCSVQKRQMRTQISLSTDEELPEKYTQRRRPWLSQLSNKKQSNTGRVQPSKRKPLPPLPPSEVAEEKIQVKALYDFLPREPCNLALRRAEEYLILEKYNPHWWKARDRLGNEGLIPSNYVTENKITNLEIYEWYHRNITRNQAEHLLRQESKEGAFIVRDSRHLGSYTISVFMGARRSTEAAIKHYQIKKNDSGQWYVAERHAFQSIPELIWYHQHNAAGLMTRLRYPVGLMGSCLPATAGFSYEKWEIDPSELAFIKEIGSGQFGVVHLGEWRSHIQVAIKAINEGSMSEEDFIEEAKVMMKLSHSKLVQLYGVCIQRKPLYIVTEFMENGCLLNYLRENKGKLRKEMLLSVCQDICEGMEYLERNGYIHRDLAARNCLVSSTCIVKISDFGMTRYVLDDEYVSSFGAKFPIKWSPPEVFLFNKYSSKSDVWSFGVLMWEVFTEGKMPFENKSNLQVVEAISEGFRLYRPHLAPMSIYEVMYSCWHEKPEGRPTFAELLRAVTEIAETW

[13] = target: T4, Tyrosine-protein kinase TXK (Homo sapiens); details: at 10 µM
[14] = target: T5, Serine/threonine-protein kinase ULK2 (Homo sapiens) (UniProt Q8IYT8); details: at 1 µM
T5 sequence (whole entry): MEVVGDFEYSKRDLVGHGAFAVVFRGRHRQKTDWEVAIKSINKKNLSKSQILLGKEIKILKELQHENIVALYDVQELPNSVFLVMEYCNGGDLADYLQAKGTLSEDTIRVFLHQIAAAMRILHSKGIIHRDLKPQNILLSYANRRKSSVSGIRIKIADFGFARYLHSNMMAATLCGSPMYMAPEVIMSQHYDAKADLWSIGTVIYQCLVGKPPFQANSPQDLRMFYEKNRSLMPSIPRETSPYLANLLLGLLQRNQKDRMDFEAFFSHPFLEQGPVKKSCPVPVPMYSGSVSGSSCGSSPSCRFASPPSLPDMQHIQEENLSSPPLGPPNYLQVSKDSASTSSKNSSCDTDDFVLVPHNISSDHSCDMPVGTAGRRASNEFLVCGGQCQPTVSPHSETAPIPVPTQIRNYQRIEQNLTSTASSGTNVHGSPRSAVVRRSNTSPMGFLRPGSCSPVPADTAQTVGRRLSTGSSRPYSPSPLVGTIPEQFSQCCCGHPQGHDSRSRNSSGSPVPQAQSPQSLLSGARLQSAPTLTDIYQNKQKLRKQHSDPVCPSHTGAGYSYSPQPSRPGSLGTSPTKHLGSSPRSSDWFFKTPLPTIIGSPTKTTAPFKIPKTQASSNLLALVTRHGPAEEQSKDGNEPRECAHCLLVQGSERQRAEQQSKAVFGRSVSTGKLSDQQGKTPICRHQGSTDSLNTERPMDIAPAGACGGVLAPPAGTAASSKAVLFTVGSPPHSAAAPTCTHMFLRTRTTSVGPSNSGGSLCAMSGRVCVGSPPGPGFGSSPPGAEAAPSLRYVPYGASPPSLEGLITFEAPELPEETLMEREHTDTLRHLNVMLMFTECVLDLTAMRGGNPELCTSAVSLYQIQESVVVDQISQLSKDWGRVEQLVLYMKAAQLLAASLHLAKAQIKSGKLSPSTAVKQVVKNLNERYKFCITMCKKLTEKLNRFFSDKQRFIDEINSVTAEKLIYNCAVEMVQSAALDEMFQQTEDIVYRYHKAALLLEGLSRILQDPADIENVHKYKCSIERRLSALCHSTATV

[15] = target: T5, Serine/threonine-protein kinase ULK2 (Homo sapiens); details: at 10 µM
[16] = target: T6, Serine/threonine-protein kinase ULK3 (Homo sapiens) (UniProt Q6PHR2); details: at 1 µM
T6 sequence (whole entry): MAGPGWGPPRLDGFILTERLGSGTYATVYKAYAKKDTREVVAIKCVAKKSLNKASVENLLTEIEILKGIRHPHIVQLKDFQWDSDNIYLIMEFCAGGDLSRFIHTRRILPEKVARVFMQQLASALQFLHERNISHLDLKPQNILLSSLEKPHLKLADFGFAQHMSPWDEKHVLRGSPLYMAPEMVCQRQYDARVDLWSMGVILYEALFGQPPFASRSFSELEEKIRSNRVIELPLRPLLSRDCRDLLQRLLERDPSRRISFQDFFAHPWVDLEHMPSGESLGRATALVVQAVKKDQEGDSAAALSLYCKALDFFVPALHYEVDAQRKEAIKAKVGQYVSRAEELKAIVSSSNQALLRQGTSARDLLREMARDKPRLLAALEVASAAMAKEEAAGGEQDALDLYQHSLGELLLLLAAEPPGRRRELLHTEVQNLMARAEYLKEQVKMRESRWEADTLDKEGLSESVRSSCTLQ

[17] = target: T6, Serine/threonine-protein kinase ULK3 (Homo sapiens); details: at 10 µM
[18] = target: Serine/threonine-protein kinase VRK2 (Homo sapiens) (UniProt Q86Y07); details: at 1 µM
[19] = target: Serine/threonine-protein kinase VRK2 (Homo sapiens) (UniProt Q86Y07); details: at 10 µM
[20] = target: Serine/threonine-protein kinase WNK2 (Homo sapiens) (UniProt Q9Y3S1); details: at 1 µM;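 further: residual WNK2 kinase activity expressed as percent of uninhibited control, assayed in MOPS buffer at pH 7.0 containing EDTA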
Sequence of Serine/threonine-protein kinase WNK2 (Homo sapiens) (Q9Y3S1 whole entry): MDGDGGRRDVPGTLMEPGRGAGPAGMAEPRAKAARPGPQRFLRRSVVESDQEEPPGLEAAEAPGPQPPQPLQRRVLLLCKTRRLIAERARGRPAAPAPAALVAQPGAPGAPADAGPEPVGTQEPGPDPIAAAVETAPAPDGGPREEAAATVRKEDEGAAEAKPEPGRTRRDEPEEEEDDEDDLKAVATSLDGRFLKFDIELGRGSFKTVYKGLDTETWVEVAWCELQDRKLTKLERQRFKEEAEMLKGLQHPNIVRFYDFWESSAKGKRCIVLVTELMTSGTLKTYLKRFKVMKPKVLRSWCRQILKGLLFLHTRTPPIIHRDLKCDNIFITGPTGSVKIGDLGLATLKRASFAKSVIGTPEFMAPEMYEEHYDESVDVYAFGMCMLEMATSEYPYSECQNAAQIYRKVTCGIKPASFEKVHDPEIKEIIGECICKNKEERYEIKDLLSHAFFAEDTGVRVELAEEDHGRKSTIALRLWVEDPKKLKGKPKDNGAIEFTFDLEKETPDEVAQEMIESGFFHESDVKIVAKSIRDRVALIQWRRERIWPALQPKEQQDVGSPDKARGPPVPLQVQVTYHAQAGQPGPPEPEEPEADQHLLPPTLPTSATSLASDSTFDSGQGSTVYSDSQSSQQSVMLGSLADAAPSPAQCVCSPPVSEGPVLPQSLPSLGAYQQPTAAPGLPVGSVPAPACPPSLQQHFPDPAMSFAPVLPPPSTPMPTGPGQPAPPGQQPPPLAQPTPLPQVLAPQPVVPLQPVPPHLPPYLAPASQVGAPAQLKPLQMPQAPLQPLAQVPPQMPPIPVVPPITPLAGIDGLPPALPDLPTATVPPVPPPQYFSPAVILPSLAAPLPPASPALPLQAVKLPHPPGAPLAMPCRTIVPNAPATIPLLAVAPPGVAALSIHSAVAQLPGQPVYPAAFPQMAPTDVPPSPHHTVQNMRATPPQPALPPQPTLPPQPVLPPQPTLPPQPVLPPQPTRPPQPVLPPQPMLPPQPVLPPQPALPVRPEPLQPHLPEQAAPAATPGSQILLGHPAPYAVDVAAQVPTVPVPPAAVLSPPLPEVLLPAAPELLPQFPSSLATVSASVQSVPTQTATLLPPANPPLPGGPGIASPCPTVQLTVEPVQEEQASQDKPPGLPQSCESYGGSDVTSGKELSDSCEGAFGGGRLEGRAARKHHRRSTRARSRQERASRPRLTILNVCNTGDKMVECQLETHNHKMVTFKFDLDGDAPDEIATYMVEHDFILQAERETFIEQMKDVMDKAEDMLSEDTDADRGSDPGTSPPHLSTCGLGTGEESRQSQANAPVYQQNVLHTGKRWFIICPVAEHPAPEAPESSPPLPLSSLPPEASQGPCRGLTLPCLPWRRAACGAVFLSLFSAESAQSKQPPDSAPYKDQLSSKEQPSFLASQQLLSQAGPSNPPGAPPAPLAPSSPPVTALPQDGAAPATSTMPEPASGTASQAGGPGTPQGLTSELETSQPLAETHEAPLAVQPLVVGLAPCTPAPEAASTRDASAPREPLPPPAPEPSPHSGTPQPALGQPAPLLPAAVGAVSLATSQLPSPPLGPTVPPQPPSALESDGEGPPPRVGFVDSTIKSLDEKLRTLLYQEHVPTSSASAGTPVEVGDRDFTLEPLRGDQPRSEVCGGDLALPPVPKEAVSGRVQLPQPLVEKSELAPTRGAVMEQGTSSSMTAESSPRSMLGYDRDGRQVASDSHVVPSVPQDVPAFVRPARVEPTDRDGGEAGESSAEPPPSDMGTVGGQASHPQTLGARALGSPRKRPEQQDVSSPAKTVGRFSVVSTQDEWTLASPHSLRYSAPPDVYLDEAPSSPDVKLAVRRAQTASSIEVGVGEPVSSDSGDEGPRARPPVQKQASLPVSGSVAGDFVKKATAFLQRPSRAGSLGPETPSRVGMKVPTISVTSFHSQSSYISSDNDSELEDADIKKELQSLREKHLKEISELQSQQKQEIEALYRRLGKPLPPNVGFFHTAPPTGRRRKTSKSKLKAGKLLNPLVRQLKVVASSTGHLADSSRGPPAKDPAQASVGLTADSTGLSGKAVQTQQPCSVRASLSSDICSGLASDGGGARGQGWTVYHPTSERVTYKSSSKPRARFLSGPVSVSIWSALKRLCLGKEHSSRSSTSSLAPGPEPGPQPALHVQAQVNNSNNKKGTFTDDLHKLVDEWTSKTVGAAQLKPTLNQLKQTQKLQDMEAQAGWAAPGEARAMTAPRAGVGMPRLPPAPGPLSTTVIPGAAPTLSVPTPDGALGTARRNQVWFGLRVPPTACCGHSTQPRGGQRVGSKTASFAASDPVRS

Sequence of High affinity nerve growth factor receptor (Homo sapiens) (P04629 33-796 limits assumed): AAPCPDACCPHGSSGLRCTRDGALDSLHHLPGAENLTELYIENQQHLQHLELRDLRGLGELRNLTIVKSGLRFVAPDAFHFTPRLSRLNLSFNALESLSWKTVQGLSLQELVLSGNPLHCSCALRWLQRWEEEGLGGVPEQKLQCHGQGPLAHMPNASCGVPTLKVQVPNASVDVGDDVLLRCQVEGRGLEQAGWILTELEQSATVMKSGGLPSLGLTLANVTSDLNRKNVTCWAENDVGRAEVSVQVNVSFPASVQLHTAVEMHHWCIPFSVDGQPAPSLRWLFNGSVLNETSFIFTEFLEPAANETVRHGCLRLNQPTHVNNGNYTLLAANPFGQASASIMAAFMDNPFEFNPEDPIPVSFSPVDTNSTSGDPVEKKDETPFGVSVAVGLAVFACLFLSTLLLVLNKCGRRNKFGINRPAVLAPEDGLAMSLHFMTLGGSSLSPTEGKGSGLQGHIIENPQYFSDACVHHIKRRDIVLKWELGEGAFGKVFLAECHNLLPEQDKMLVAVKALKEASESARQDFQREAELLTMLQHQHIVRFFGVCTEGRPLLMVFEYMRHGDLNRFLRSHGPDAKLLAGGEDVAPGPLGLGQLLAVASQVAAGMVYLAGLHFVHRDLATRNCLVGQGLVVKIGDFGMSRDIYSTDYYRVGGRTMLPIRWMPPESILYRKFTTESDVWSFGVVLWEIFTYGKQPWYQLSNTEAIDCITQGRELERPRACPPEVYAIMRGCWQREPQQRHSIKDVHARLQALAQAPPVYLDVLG
Sequence of Angiopoietin-1 receptor (Homo sapiens) (Q02763 whole entry): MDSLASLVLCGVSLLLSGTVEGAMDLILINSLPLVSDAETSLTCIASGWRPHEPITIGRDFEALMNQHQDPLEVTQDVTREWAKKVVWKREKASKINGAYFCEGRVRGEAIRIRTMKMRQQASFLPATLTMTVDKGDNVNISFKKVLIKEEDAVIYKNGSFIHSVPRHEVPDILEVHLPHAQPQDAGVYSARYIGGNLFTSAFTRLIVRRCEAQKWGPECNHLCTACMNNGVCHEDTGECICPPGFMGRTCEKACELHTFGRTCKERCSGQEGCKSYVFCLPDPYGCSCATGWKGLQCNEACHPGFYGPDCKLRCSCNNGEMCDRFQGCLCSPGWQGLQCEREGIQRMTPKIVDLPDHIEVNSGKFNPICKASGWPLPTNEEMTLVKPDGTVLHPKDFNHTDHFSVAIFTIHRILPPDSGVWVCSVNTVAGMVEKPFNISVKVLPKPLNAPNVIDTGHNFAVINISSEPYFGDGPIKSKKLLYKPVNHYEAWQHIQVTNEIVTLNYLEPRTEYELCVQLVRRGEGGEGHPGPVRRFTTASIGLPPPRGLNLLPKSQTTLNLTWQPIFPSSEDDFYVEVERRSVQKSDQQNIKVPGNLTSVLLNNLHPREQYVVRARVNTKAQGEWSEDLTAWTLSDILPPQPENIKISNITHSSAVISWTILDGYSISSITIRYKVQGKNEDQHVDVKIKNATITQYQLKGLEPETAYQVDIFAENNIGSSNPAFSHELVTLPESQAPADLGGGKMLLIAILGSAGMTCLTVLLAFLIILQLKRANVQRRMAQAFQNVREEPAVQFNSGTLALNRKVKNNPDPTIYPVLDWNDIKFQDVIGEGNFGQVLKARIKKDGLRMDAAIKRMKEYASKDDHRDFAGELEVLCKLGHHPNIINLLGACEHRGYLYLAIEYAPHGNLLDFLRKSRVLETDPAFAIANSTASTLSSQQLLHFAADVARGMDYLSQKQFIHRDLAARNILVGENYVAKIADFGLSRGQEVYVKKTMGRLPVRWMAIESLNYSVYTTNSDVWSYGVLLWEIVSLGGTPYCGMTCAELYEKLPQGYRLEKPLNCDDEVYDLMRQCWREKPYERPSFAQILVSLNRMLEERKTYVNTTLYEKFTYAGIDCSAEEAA
Sequence of Serine/threonine-protein kinase VRK2 (Homo sapiens) (Q86Y07 whole entry): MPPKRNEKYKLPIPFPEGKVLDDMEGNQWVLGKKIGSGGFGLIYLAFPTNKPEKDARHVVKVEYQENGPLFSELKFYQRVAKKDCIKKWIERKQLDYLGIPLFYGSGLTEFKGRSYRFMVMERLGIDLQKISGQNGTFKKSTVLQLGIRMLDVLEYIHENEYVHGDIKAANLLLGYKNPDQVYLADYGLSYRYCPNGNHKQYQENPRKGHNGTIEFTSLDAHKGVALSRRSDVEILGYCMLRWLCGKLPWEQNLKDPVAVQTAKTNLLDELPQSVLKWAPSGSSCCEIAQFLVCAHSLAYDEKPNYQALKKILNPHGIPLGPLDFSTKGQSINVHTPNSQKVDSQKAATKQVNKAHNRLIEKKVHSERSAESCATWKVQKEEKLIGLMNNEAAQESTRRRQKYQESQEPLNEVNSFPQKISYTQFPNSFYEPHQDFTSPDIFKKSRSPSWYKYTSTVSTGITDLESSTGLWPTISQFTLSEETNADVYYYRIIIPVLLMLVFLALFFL

SMILES | residual activity [1] | residual activity [2] | residual activity [3] | residual activity [4] | residual activity [5] | residual activity [6] | residual activity [7] | residual activity [8] | residual activity [9] | residual activity [10] | residual activity [11] | residual activity [12] | residual activity [13] | residual activity [14] | residual activity [15] | residual activity [16] | residual activity [17] | residual activity [18] | residual activity [19] | residual activity [20]
Cc1cc2ncc(-c3ccccc3)nc2cc1C | 101% | 97% | 91% | 90% | 71% | 98% | 89% | 106% | 81% | 94% | 53% | 90% | 84% | 104% | 88% | 107% | 96% | 105% (inactive) | 96% | 99% (inactive)
O=C(O)c1ccc2c3c1cccc3c(=O)n1c3ccccc3nc21 | 106% | 79% | 108% | 99% | 82% | 106% | 99% | 78% | 19% | 86% | 59% | 77% | 60% | 90% | 48% | 91% | 70% | 105% (inactive) | 89% | 113% (inactive)
O=C1Nc2cc(Br)ccc2/C1=C1/Nc2ccccc2/C1=N\O | 86% | 90% | 62% | 15% | 13% | 67% | 79% | 0% | 0% | -1% | -1% | 13% | 23% | 102% | 98% | 55% | 16% | 94% (inactive) | 90% | 89% (inactive)
Oc1ccc(Nc2nc(-c3ccc(Cl)cc3)cs2)cc1 | 110% | 87% | 105% | 100% | 78% | 113% | 131% | 108% | 64% | 74% | 78% | 97% | 79% | 118% | 105% | 96% | 102% | 98% (inactive) | 102% | 117% (inactive)
O=c1c2ccccc2[nH]c(=S)n1CCN1CCC(=C(c2ccc(F)cc2)c2ccc(F)cc2)CC1 | 101% | 86% | 70% | 94% | 44% | 87% | 59% | 82% | 87% | 44% | 59% | 102% | 80% | 109% | 98% | 107% | 94% | 116% (inactive) | 99% | 113% (inactive)
Nc1nc(Nc2ccc(S(N)(=O)=O)cc2)nn1C(=S)Nc1c(F)cccc1F | 16% | 12% | 12% | 78% | 23% | -1% | -2% | 0% | -1% | 0% | 0% | 71% | 32% | 4% | 0% | 0% | 1% | 84% (inactive) | 37% | –
